Laboratory results published in PubChem BioAssay (NCATS).
Records with an inconclusive call do not appear. A call without a number means that no potency is given here. Active and inactive are the calls of the source. Calls come from the whole dose curve.

experiment: Validation screen for inhibitors of Lassa infection (AID 463096); conditions: Lassa virus infection, cell-based; series mostly up to 46.1 µM
Potency is the fitted concentration of half-maximal effect.

For `CCn1ccnc1CC1COc2ccccc2O1` (centres undefined), which Potency is on record?
Its Potency is “inactive”.

For `Nc1ccn([C@H]2CC[C@@H](CO)O2)c(=O)n1`, which Potency is on record?
The Potency was “inactive”.

With `OC(CN1CCC(Cc2ccc(F)cc2)CC1)c1ccc(Cl)cc1` (centres undefined) as the compound, how does the Potency read?
The Potency was “inactive”.

Which Potency does the source give for `CN(C)CCCN1c2ccccc2Sc2ccccc21` here?
The Potency was “inactive”.

With `NS(=O)(=O)c1cc2c(cc1Cl)NC(C1CC3C=CC1C3)NS2(=O)=O` (centres undefined) as the compound, how does the Potency read?
Its Potency is “inactive”.

For `COC(=O)C1=C(C)NC(C)=C(C(=O)OC)C1c1ccccc1[N+](=O)[O-]`, which Potency is on record?
Its Potency is “inactive”.

With `NCCc1ccc(O)c(O)c1` as the compound, how does the Potency read?
The Potency was “inactive”.

For `CCNC(=O)N1CCN(CCCC(c2ccc(F)cc2)c2ccc(F)cc2)CC1`, which Potency is on record?
Its Potency is “inactive”.

With `CN1CCC(=C2c3ccccc3CC(=O)c3sccc32)CC1` as the compound, how does the Potency read?
Its Potency is “inactive”.

With `C[n+]1cc2c3c(ccc2c2ccc4cc5c(cc4c21)OCO5)OCO3` as the compound, how does the Potency read?
Its Potency is 2 µM (active).

Which Potency does the source give for `C[C@]12CC[C@@H]3c4ccc(O)cc4CC[C@H]3[C@@H]1CCC2=O` here?
Its Potency is “inactive”.

For `c1ccc([C@H]2CN3CCSC3=N2)cc1`, which Potency is on record?
The Potency was “inactive”.

For `COc1ccc(CCN(C)CCCC(C#N)(c2cc(OC)c(OC)c(OC)c2)C(C)C)cc1OC` (centres undefined), which Potency is on record?
Its Potency is “inactive”.

With `CCCCCN(CCCCC)C(=O)C(CCC(=O)O)NC(=O)c1ccc(Cl)c(Cl)c1` (centres undefined) as the compound, how does the Potency read?
Its Potency is “inactive”.

Which Potency does the source give for `CN(C)C(=O)Oc1cccc([N+](C)(C)C)c1` here?
Its Potency is “inactive”.

For `COc1ccccc1N1CCN(CC(O)COc2cccc3ccccc23)CC1` (centres undefined), which Potency is on record?
The Potency was “inactive”.

For `C=CCc1ccccc1OCC(O)CNC(C)C` (centres undefined), which Potency is on record?
The Potency was “inactive”.

Which Potency does the source give for `Fc1ccc(C(c2ccc(F)cc2)N2CCN(C/C=C/c3ccccc3)CC2)cc1` here?
Its Potency is “inactive”.

With `CCOC(=O)C1=C[C@]2(CC)CCCN3CCc4c(n1c1ccccc41)[C@@H]32` as the compound, how does the Potency read?
The Potency was “inactive”.

For `C(=C\c1ccccc1)/CN1CCN(C(c2ccccc2)c2ccccc2)CC1`, which Potency is on record?
Its Potency is “inactive”.

For `CN(C)CCOC(c1ccccc1)c1ccccc1`, which Potency is on record?
The Potency was “inactive”.

Which Potency does the source give for `COc1cc(C(=O)OCCCN2CCCN(CCCOC(=O)c3cc(OC)c(OC)c(OC)c3)CC2)cc(OC)c1OC` here?
The Potency was “inactive”.

Which Potency does the source give for `CCCCC1C(=O)N(c2ccccc2)N(c2ccccc2)C1=O` here?
The Potency was “inactive”.

For `CC(C(O)c1ccc(O)cc1)N1CCC(Cc2ccccc2)CC1` (centres undefined), which Potency is on record?
The Potency was “inactive”.

Which Potency does the source give for `CCCN(CCC)C(=O)C(CCC(=O)O)NC(=O)c1ccccc1` (centres undefined) here?
Its Potency is “inactive”.

Which Potency does the source give for `O=C1N(c2ccccc2)c2ccccc2C1(Cc1ccncc1)Cc1ccncc1` here?
The Potency was “inactive”.

With `CC1=C(CC(=O)O)c2cc(F)ccc2/C1=C\c1ccc(S(C)=O)cc1` (centres undefined) as the compound, how does the Potency read?
The Potency was “inactive”.

For `CNC[C@H](O)c1ccc(O)c(O)c1`, which Potency is on record?
Its Potency is “inactive”.

Which Potency does the source give for `O=C(O)CP(=O)(O)O` here?
The Potency was “inactive”.

Which Potency does the source give for `Cc1[nH]c(=O)c(C#N)cc1-c1ccc2nccn2c1` here?
Its Potency is “inactive”.

Which Potency does the source give for `CNCCC(Oc1ccccc1OC)c1ccccc1` (centres undefined) here?
The Potency was “inactive”.

With `CN(C)CC[C@@H](c1ccc(Cl)cc1)c1ccccn1` as the compound, how does the Potency read?
The Potency was “inactive”.

With `Cc1ccc(C(=O)Nc2ccc(S(=O)(=O)O)c3cc(S(=O)(=O)O)cc(S(=O)(=O)O)c23)cc1NC(=O)c1cccc(NC(=O)Nc2cccc(C(=O)Nc3cc(C(=O)Nc4ccc(S(=O)(=O)O)c5cc(S(=O)(=O)O)cc(S(=O)(=O)O)c45)ccc3C)c2)c1` as the compound, how does the Potency read?
Its Potency is “inactive”.

With `C[C@]12CCC(=O)C=C1CC[C@@H]1[C@@H]2CC[C@@]2(C)[C@H]1CC[C@]2(O)C(=O)CO` as the compound, how does the Potency read?
The Potency was “inactive”.
